Screening data from PubChem BioAssay.
The entries come from a sample that favours hits as a whole.
L3MBTL1 inh: qHTS Assay for the Inhibitors of L3MBTL1; Lethal(3)malignant brain tumor-like protein 1 (Homo sapiens), Q9Y468; AlphaScreen L3MBTL1–H3K9me1 peptide binding; Potency, µM (series often up to 57.1 µM), most hits filed as inhibitors; actives 0.66% (n = 230,000); AID 485360, 2010; also: nearly all actives have a fitted effect of over 60% in size
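Displacement of a biotinylated histone H3(1-15) peptide monomethylated at Lys9 (75 nM) from L3MBTL1 (50 nM) was measured by AlphaScreen after a 30 min room-temperature compound incubation; cefsulodin titration served as intraplate control.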
KDM4E inh: qHTS Assay for Inhibitors of Human Jumonji Domain Containing 2E (JMJD2E); Lysine-specific demethylase 4E (Homo sapiens), B2RXH2; JMJD2E catalytic domain, FDH-coupled NADH fluorescence (FDH is formaldehyde dehydrogenase); Potency, µM (doses to about 57.1 µM), usual class: inhibitors; actives 1.6% (n = 230,000); active = well fitted inhibition curve with a large enough effect, not every such curve was filed as active; inconclusive = small, poorly fitted or top-dose-only effect, or another doubt; inactive = no such curve, though single readings can be large or run the other way; also: nearly all actives have a fitted effect of over 50% in size
Target sequence (B2RXH2 1-337 limits assumed): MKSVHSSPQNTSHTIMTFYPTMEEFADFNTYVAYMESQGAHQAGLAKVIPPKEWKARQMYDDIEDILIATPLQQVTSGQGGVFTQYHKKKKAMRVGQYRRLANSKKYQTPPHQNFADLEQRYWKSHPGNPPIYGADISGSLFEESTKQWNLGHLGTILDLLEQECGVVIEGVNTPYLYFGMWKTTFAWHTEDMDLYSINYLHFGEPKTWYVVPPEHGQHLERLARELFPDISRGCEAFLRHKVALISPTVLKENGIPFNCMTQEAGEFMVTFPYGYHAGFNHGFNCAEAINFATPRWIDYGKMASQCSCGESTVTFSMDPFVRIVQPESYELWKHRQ
RECQ1 helicase: qHTS Assay for Inhibitors of RecQ-Like Dna Helicase 1 (RECQ1); ATP-dependent DNA helicase Q1 (Homo sapiens), P46063; RECQ1 DNA unwinding, red fluorescence kinetic read; Potency, µM (doses to about 57.3 µM), most hits filed as inhibitors; actives 0.54% (n = 240,000); AID 2549, 2010; also: nearly all actives have a fitted effect of over 30% in size
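RECQ1T1 50 nM; forked duplex (20 bp + 30-nt ss tails) 200 nM, ATP 2 mM final; pH 8.0, 2 mM MgCl2, 2.5 ug/ml poly(dI-dC); 15 min compound preincubation; discontinuous kinetic read over 2 h at RT.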
BLM helicase inh: qHTS Assay for Inhibitors of Bloom's syndrome helicase (BLM); actives 0.2% (n = 350,000); recombinant BLM DNA unwinding, fluorescence dequenching; Potency, µM (doses to about 56.1 µM), most hits filed as inhibitors; also: nearly all actives have a fitted effect of over 35% in size
APEX1 inh: qHTS Assay for Inhibitors of the Human Apurinic/apyrimidinic Endonuclease 1 (APE1); DNA repair nuclease/redox regulator APEX1 (Homo sapiens), P27695; recombinant APE1, TAMRA/BHQ-2 abasic DNA cleavage fluorescence; Potency, µM (doses to about 65.8 µM), usual class: inhibitors; actives 0.35% (n = 350,000); AID 2517, 2012; also: nearly all actives have a fitted effect of over 55% in size
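Endonuclease cleavage of a quenched abasic-site DNA duplex (50 nM) by APE1 (0.75 nM) was tracked by TAMRA dequenching. Compounds were preincubated with enzyme 15 min at room temperature; data normalized to buffer-only and DMSO wells plus NSC13755 control.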
TDP1 inh: qHTS Assay for Inhibitors of Tyrosyl-DNA Phosphodiesterase (TDP1); recombinant TDP1, AlphaScreen DNA substrate cleavage; Potency, µM (doses to about 130 µM), most hits filed as inhibitors; AID 485290, 2010; actives 0.28% (n = 350,000); Tyrosyl-DNA phosphodiesterase 1 (Homo sapiens), Q9NUW8; also: nearly all actives have a fitted effect of over 40% in size
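Tdp1 1 nM final; 15 min RT w/ cpd; substrate 15 nM, 5 min; beads 10 ug/ml, 10 min; AlphaScreen read. Neg ctrl: no enzyme.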
Large screens that a line does not name were inactive. Unless noted, calls follow the shape of the dose curve; as a rule, active = well fitted curve in the direction sought with a large enough effect; inconclusive = small, poorly fitted or top-dose-only effect, or another doubt; inactive = no such curve, though single readings can be large; an effect the other way counts as inactive or inconclusive.

NC(=O)C1O[C@@H](O)[C@H](O)[C@@H](O)[C@H]1O (stereo not given in full)	none (no result: L3MBTL1 inh, KDM4E inh)
c1ccc2c(-n3ccnc3)nc(-c3ccoc3)nc2c1	KDM4E inh inconclusive (no result: L3MBTL1 inh, TDP1 inh)
O=C1NN(c2ccccc2)C(=O)/C1=C/c1ccc(Sc2cccc3ccccc23)o1	L3MBTL1 inh inconclusive, RECQ1 helicase 20µM, BLM helicase inh inconclusive
CC1(C)Cc2[nH]c(=S)c(C#N)cc2CO1	KDM4E inh 13µM
COc1cc(-c2nnc(COC(=O)c3ccc(C)o3)o2)cc(OC)c1OC	APEX1 inh 24µM, TDP1 inh 20µM (no result: KDM4E inh, RECQ1 helicase, BLM helicase inh)
Nc1[nH]n2c(=O)cc(-c3ccccc3)nc2c1N=Nc1ccc(S(N)(=O)=O)cc1	APEX1 inh 8.9µM
COc1ccc(C(=O)Nc2ccc(N3CCN(c4ccccc4)CC3)c(C(=O)O)c2)cc1	none (no result: L3MBTL1 inh, KDM4E inh, RECQ1 helicase, APEX1 inh)
Nc1ncnc2c1nc(Cl)n2[C@@H]1O[C@H](CO)[C@@H](O)[C@@H]1O	none (no result: L3MBTL1 inh, KDM4E inh, RECQ1 helicase, BLM helicase inh, APEX1 inh)
O=C1NC(=Nc2ccccc2)S/C1=C\C=C\c1ccco1	L3MBTL1 inh 3.2µM, BLM helicase inh 13µM
O=C(OCc1ccccc1F)c1cnc(Cl)c(Cl)c1	TDP1 inh 89µM (no result: L3MBTL1 inh, KDM4E inh, RECQ1 helicase)
CCCCC(=NCCc1c(C)[nH]c2ccc(OC)cc12)C1=C(O)CC(c2ccccc2)CC1=O (stereo not given)	KDM4E inh 25µM
Cc1cc(-c2csc(NC(=O)c3cccc(S(=O)(=O)N(C)C)c3)n2)c(C)n1-c1ccccc1	KDM4E inh 13µM
O=c1cc(-c2ccc(O)cc2)oc2ccc3ccccc3c12	TDP1 inh 32µM (no result: KDM4E inh, RECQ1 helicase, BLM helicase inh)
N=C1/C(=C/c2ccc(-c3cccc(C(=O)O)c3)o2)C(=O)N=C2SC(CC(=O)N3CCOCC3)=NN12	APEX1 inh inconclusive, TDP1 inh 8.9µM (no result: L3MBTL1 inh, KDM4E inh, RECQ1 helicase)
CSCC[C@H](NS(=O)(=O)c1ccc(C(C)=O)cc1)c1nnc2ccccn12	APEX1 inh inconclusive, TDP1 inh 40µM (no result: L3MBTL1 inh, KDM4E inh, RECQ1 helicase)
CCOc1ccc(OCCC(=O)OCC(=O)N2CCN(S(=O)(=O)c3ccc(Cl)cc3)CC2)cc1	APEX1 inh inconclusive, TDP1 inh 25µM (no result: L3MBTL1 inh, KDM4E inh, RECQ1 helicase)
COC(=O)/C(C#N)=C/c1ccc(-c2ccc(S(N)(=O)=O)cc2)o1	KDM4E inh inconclusive, RECQ1 helicase 3.2µM (no result: L3MBTL1 inh, TDP1 inh)
NS(=O)(=O)c1cccc(NC(=O)Cn2nc(C(=O)O)c3ccccc3c2=O)c1	none (no result: L3MBTL1 inh, KDM4E inh, RECQ1 helicase)
CCC(/C=C1\Sc2ccc(OC)cc2N1CC)=C\c1sc2ccc(OC)cc2[n+]1CCCS(=O)(=O)[O-]	APEX1 inh inconclusive (no result: L3MBTL1 inh)
O=C(CN1CCOCC1)N/N=C/c1ccc(-c2ccc(C(=O)O)cc2)o1	KDM4E inh inconclusive, APEX1 inh inconclusive, TDP1 inh 32µM (no result: L3MBTL1 inh)
O=C1CN(/N=C\c2ccc([N+](=O)[O-])o2)C(=O)N1	TDP1 inh inconclusive (no result: L3MBTL1 inh)
Cc1cccc(N=C2NC(=O)/C(=C/C=C/c3ccco3)S2)c1C	L3MBTL1 inh 7.9µM, BLM helicase inh inconclusive, APEX1 inh inconclusive
Cc1nc2c(c(=O)n1CCC1=CCCCC1)c1nc3ccccc3nc1n2/N=C/c1ccco1	L3MBTL1 inh inconclusive, KDM4E inh inconclusive, RECQ1 helicase 28µM, APEX1 inh inconclusive (no result: TDP1 inh)
CCCn1c(CNc2ccccc2O)nc2ccccc21	KDM4E inh 14µM (no result: L3MBTL1 inh)
Cc1cccc(NC(=O)c2sc3nc4c(cc3c2N)CN(C(C)C)CC4)c1	none (no result: L3MBTL1 inh, KDM4E inh, RECQ1 helicase, APEX1 inh)
Cc1ccc(C)c(CNC(=O)CN2C(=O)CSc3ccc(S(=O)(=O)N(C)C)cc32)c1	none (no result: L3MBTL1 inh, KDM4E inh, RECQ1 helicase, APEX1 inh)
Oc1ccccc1Nc1nc(NCC2CCCO2)c2ccccc2n1 (stereo not given)	APEX1 inh inconclusive
Oc1ccc2ccccc2c1C1Nc2cccc3cccc(c23)N1	KDM4E inh 28µM (no result: L3MBTL1 inh)
Cc1ccc(/C=C2\C(=N)N3N=C(CC(=O)N4CCOCC4)SC3=NC2=O)o1	none (no result: L3MBTL1 inh, KDM4E inh, RECQ1 helicase)
COc1cc(C(=O)Nc2nccs2)ccc1OCc1c(C)noc1C	none
CCCCn1c(CNC(=O)C23CC4CC(CC(C4)C2)C3)nnc1SCC(=O)Nc1ccccc1	none (no result: L3MBTL1 inh, KDM4E inh, RECQ1 helicase, APEX1 inh)
Cc1c(C=O)c(Cl)n(C)c(=O)c1C#N	KDM4E inh 20µM
